± gives the standard deviation of the averaged measurements.
Key:
[1] = tested on: DLD1; assay: cell viability (CellTiter-Glo) relative to plate median (fraction of plate median); higher = more viable cells; conditions: 5 µM; treatment time 24 h; reporter: 7TFP
How it was run: (§1)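 On parallel plates, a Tecan F500 reader recorded either firefly luciferase or CellTiterGlo luminescence. The plates held colorectal cancer cells stably transduced with lentiviral TCF/Wnt firefly luciferase reporters (7TFP or TCF4/Wnt), seeded in 384-well format and treated 24 h later with library compounds at a final 5 µM for 24 h. Per-well signals were normalised to the plate median (webcellHTS2, additive, no log transformation), and two independent replicates were averaged.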

[2] = tested on: HCT116; assay: as above; conditions: 5 µM; treatment time 24 h; reporter: TCF4/Wnt
How it was run: as §1

[3] = tested on: SW480; assay: as above; conditions: 5 µM; treatment time 24 h; reporter: 7TFP
How it was run: as §1

[4] = tested on: DLD1; assay: TCF/Wnt firefly luciferase reporter signal relative to plate median (fraction of plate median); higher = higher Wnt reporter signal; conditions: 5 µM; treatment time 24 h; reporter: 7TFP
How it was run: as §1

[5] = tested on: SW480; assay: as above; conditions: 5 µM; treatment time 24 h; reporter: 7TFP
How it was run: as §1

Compound | cell viability [1] | cell viability [2] | cell viability [3] | TCF/Wnt firefly luciferase reporter signal [4] | TCF/Wnt firefly luciferase reporter signal [5]
COC(=O)C[C@H]1C(C)(C)C2(O)OC34CC2C(=O)[C@]1(C)C3CC[C@]1(C)C4=CC(=O)O[C@H]1c1ccoc1 (stereo partly drawn) [8beta-HYDROXYCARAPIN, 3,8-HEMIACETAL] | 1.02 ± 0.014 | 1.07 ± 0.11 | 0.9895 ± 0.0092 | 0.866 ± 0.067 | 0.816 ± 0.019
CCN(CC)CCNC(=O)c1cc(Cl)c(N)cc1OC | 1 ± 0.037 | 1.04 ± 0.066 | 0.993 ± 0.025 | 1.14 ± 0.05 | 1 ± 0.069
CCN(CC)CCNC(=O)c1ccc(NC(C)=O)cc1 | 1.01 ± 0.075 | 1.05 ± 0.071 | 1.06 ± 0.035 | 1.08 ± 0.028 | 1.14 ± 0.014
O=C(Cn1ccnc1[N+](=O)[O-])NCCO | 0.992 ± 0.04 | 0.989 ± 0.1 | 0.9935 ± 0.0092 | 1.09 ± 0.17 | 1.02 ± 0.038
NS(=O)(=O)c1cc(C2(O)NC(=O)c3ccccc32)ccc1Cl (stereo not given) | 1.02 ± 0.067 | 1.02 ± 0.036 | 0.986 ± 0.1 | 0.958 ± 0.13 | 0.981 ± 0.025
Clc1ccc2c(c1)C(N1CCNCC1)=Nc1ccccc1O2 | 1.045 ± 0.0071 | 1.085 ± 0.0071 | 0.995 ± 0.021 | 0.789 ± 0.058 | 0.905 ± 0.042
CCCC(CCC)C(=O)O | 1.03 ± 0.045 | 1.09 ± 0.035 | 0.973 ± 0.052 | 1.115 ± 0.0071 | 1.06 ± 0.078
CN(C)CCC(c1ccc(Br)cc1)c1ccccn1 (stereo not given) | 0.931 ± 0.15 | 1.055 ± 0.0071 | 0.922 ± 0.061 | 1.11 ± 0.11 | 1.055 ± 0.0071
CC1(C)CC[C@]2(C(=O)O)[C@H](O)C[C@]3(C)C(=CC[C@@H]4[C@@]5(C)CC[C@H](O)C(C)(C)[C@@H]5CC[C@]43C)[C@H]2C1 | 0.9085 ± 0.0035 | 0.94 ± 0.16 | 0.9525 ± 0.0092 | 0.919 ± 0.033 | 0.999 ± 0.016
CCC(CCC(C)C1CCC2C3CCC4CC(O)CCC4(C)C3CCC12C)C(C)C (stereo not given) | 1.11 ± 0.057 | 1.06 ± 0.021 | 1.06 ± 0.021 | 1.23 ± 0.078 | 1.01 ± 0.015
C[C@@H]1C[C@H]2[C@@H]3C[C@H](F)C4=CC(=O)C=C[C@]4(C)[C@@]3(F)[C@@H](O)C[C@]2(C)[C@@]1(O)C(=O)CO | 1.05 ± 0.057 | 0.889 ± 0.02 | 1.03 ± 0.028 | 1.02 ± 0.14 | 0.986 ± 0.076
CCOC(=O)C1=C(COCCN)NC(C)=C(C(=O)OC)C1c1ccccc1Cl (stereo not given) | 0.998 ± 0.031 | 1.01 ± 0.097 | 1.03 ± 0.083 | 1.02 ± 0.11 | 1.04 ± 0.042
C1CCN2C[C@@H]3C[C@H](CN4CCCC[C@@H]34)[C@H]2C1 | 0.938 ± 0.076 | 0.9855 ± 0.0064 | 0.93 ± 0.035 | 0.883 ± 0.072 | 0.979 ± 0.03
O=C(O)c1cc(-c2ccc(F)cc2F)ccc1O | 0.973 ± 0.0042 | 1.07 ± 0.057 | 1.01 ± 0.021 | 1.32 ± 0.13 | 1.16 ± 0.021
O=c1cc(-c2ccccc2)oc2cc(O)c(O)cc12 | 1.04 ± 0.14 | 0.986 ± 0.063 | 1.03 ± 0.042 | 0.801 ± 0.064 | 1 ± 0.12
CC(=O)N[C@@H](C=O)[C@@H](O)[C@H](O)[C@H](O)CO | 1.04 ± 0.021 | 1.06 ± 0.014 | 0.945 ± 0.013 | 1.18 ± 0.035 | 1.2 ± 0.057
CCc1cn([C@H]2C[C@H](O)[C@@H](CO)O2)c(=O)[nH]c1=O | 0.9885 ± 0.0021 | 0.968 ± 0.073 | 1.01 ± 0.023 | 1.03 ± 0.14 | 1.08 ± 0.085
CN(CCOc1ccc(CC2SC(=O)NC2=O)cc1)c1ccccn1 (stereo not given) | 0.935 ± 0.03 | 0.894 ± 0.044 | 0.949 ± 0.04 | 0.899 ± 0.09 | 0.906 ± 0.15
COc1ccc2cc(CCC(C)=O)ccc2c1 | 0.968 ± 0.074 | 0.905 ± 0.09 | 0.925 ± 0.0085 | 1.24 ± 0.27 | 1.25 ± 0.035
C=C(C)[C@@H]1CC[C@]2(C(=O)O)CC[C@]3(C)[C@H](CC[C@@H]4[C@@]5(C)CC[C@H](O)C(C)(C)[C@@H]5CC[C@]43C)[C@@H]12 | 1.03 ± 0.021 | 1.09 | 1.005 ± 0.0071 | 1.055 ± 0.0071 | 1.01 ± 0.014
C1N2CN3CN1CN(C2)C3 | 1.04 ± 0.085 | 1.08 ± 0.12 | 0.978 ± 0.028 | 0.985 ± 0.05 | 1.02 ± 0.028
COc1cc(C(=O)N2CCOCC2)cc(OC)c1OC | 1.08 ± 0.11 | 1.03 ± 0.079 | 1.06 ± 0.028 | 1.04 ± 0.24 | 1.08 ± 0.035
NCCS | 1.02 ± 0.014 | 1.07 ± 0.12 | 1.035 ± 0.0071 | 1.21 ± 0.021 | 1.16 ± 0.092
Clc1ccc2c(c1)CCc1cccnc1C2=C1CCNCC1 | 0.992 ± 0.011 | 1.07 ± 0.021 | 0.97 ± 0.021 | 1 ± 0.015 | 1.12 ± 0.014
CCN1CCCC1CNC(=O)c1cc(S(N)(=O)=O)ccc1OC (stereo not given) | 0.985 ± 0.064 | 0.954 ± 0.023 | 1.02 ± 0.071 | 1.06 ± 0.22 | 0.959 ± 0.072
O=c1cc(-c2ccccc2)oc2cccc(O)c12 | 0.972 ± 0.068 | 1.04 ± 0.073 | 1.04 ± 0.058 | 0.98 ± 0.0085 | 1.03
CN(C)CCCO[C@@H]1[C@H]2OC(C)(C)O[C@H]2O[C@@H]1[C@H](O)CO | 1.04 ± 0.06 | 0.9935 ± 0.0064 | 0.96 ± 0.038 | 0.998 ± 0.14 | 0.972 ± 0.029
CC[C@]1(O)C[C@H]2CN(CCc3c([nH]c4ccccc34)[C@@](C(=O)OC)(c3cc4c(cc3OC)N(C=O)[C@H]3[C@@](O)(C(=O)OC)[C@H](OC(C)=O)[C@]5(CC)C=CCN6CC[C@]43[C@@H]65)C2)C1 | 1.01 ± 0.16 | 0.53 ± 0.064 | 1.17 ± 0.035 | 0.666 ± 0.091 | 0.713 ± 0.075
CC[C@@H]1C(=O)OC[C@@H]1Cc1cncn1C | 1.015 ± 0.0071 | 0.953 ± 0.067 | 0.992 ± 0.012 | 1.18 ± 0.05 | 1.16 ± 0.16
O=C(CC(=O)c1ccccc1)c1ccccc1 | 0.972 ± 0.069 | 0.82 ± 0.026 | 1.03 | 1.15 ± 0.021 | 1.17 ± 0.057
